Experimental data published in PubChem BioAssay (Tox21).
Inconclusive results are not listed. A structure can be active in one record and inactive in another. Activity calls are given as the source filed them. Calls follow the shape of the dose curve; as a rule, active = well fitted activation curve with a large enough effect in the repeat runs; inconclusive = weak or mixed curves; inactive = no such curve, though single readings can be large or run the other way.

Molecular target: Nuclear receptor subfamily 1 group I member 2 (Homo sapiens) (UniProt O75469)
Assay: Human pregnane X receptor (PXR) small molecule agonists, qHTS assay (AID 1346982); also: nearly all actives have a fitted effect of over 35% in size
Settings: PXR-Luc HepG2, CYP3A4 luciferase reporter, 24 h; series mostly up to 92.4 µM; activation: at the top concentration
Summary of the method: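 Agonist mode: luminescence from ONE-Glo after 24 h compound exposure at 37C in HepG2 cells carrying hPXR-responsive CYP3A4 luciferase, plated in charcoal-stripped serum medium 5 h beforehand.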
% is scaled to controls: 0 for no effect and ±100 for the full control effect; potency is read from the fitted curve at half-maximal effect.

Nuclear receptor subfamily 1 group I member 2 (Homo sapiens), sequence (O75469 whole entry, looked up): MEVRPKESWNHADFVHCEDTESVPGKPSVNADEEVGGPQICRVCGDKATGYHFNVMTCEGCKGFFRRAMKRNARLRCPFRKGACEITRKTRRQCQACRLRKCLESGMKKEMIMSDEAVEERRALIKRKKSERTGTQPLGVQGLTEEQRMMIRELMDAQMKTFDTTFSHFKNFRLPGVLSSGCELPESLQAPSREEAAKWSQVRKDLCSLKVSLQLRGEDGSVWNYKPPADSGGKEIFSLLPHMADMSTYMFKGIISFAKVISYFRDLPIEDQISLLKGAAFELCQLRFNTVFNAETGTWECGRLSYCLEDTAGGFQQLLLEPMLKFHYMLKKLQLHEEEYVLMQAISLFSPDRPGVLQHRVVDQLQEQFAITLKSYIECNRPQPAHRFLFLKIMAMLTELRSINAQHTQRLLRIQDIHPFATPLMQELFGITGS

| Structure (SMILES) | Potency | activation |
| --- | --- | --- |
| CCN(C(=O)c1cc(C)cc(OC[C@H](C)Nc2ccncc2)c1)C(C)C | 17 µM (active) |  |
| CCCCCCCCCCCCCCCC[N+](C)(C)CCN(Cc1ccc(OC)cc1)c1ncccn1 |  | -31.8% [at 42.5 µM] (inactive) |
| C[n+]1ccn(Cc2ccccc2)c1 | 30.5 µM (active) |  |
| O=C(Nc1ccc(Oc2ccc(Cl)cc2)c(Cl)c1)c1cc(I)cc(I)c1O | 26.6 µM (active) |  |
| CCCC(C)c1ccccc1O (stereo unspecified) |  | 22.3% (inactive) |
| OCc1c[nH]c2ccccc12 | 24.3 µM (active) |  |
| O=c1[nH]sc2cc(Cl)ccc12 |  | -9.36% [at 42.5 µM] (inactive) |
| CC1=C(/C=C/C(C)=C/C=C/C(C)=C/C=O)C(C)(C)CCC1 | 15.3 µM (active) |  |
| O=c1c(-c2ccccc2)c1-c1ccccc1 | 11.9 µM (active) |  |
| NC(=NCCCCCCN=C(N)/N=C(\N)Nc1ccc(Cl)cc1)/N=C(\N)Nc1ccc(Cl)cc1 | 2.41 µM (active) and inactive |  |
| CCCCCCCCOc1ccccc1C(=O)Nc1ccc(C(=O)OCC[N+](C)(CC)CC)cc1 |  | -14.9% [at 42.5 µM] (inactive) |
| CCCCCCCCCCCC(=O)NCCCN(C)C | 24.3 µM (active) |  |
| CN(C)c1ccc(C2(c3ccc(N(C)C)cc3)OC(=O)c3cc(N(C)C)ccc32)cc1 |  | 2.92% (inactive) |
| Oc1c(Cl)cc(Cl)c2cccnc12 | 26.6 µM (active) |  |
| CCCCCCCCOC(=O)c1ccc(O)cc1 | 30.5 µM (active) and inactive |  |
| CCCCCCOC(=O)c1ccc(O)cc1 |  | 23.6% (inactive) |
| CCCCCCCCCOC(=O)c1ccc(O)cc1 |  | 8.95% (inactive) |
| CCCCC(CC)COC(=O)c1ccccc1C(=O)O (stereo unspecified) | 35 µM (active) |  |
| CCC1OCC(COc2ccc(Oc3ccccc3)cc2)O1 (stereo unspecified) | 34.4 µM (active) |  |
| O=C1C=CC(=O)N1 |  | -30.7% (inactive) |
| O=C(Oc1ccccc1)c1ccccc1C(=O)Oc1ccccc1 |  | 7.88% (inactive) |
| COC(=O)C1=C(C)NC(C)=C(C(=O)OCCc2ccc(N3CCN(C(c4ccccc4)c4ccccc4)CC3)cc2)C1c1cccc([N+](=O)[O-])c1 (stereo unspecified) |  | 15.7% [at 42.5 µM] (inactive) |
| CCc1cc(SCc2sc(-c3ccc(C(F)(F)F)cc3)nc2CN2CCN(c3ccc(OC)cc3)CC2)ccc1OCC(=O)O | 48.6 µM (active) |  |
| O=C(OC[C@H]1O[C@@H](OC(=O)c2cc(O)c(O)c(OC(=O)c3cc(O)c(O)c(O)c3)c2)[C@H](OC(=O)c2cc(O)c(O)c(OC(=O)c3cc(O)c(O)c(O)c3)c2)[C@@H](OC(=O)c2cc(O)c(O)c(OC(=O)c3cc(O)c(O)c(O)c3)c2)[C@@H]1OC(=O)c1cc(O)c(O)c(OC(=O)c2cc(O)c(O)c(O)c2)c1)c1cc(O)c(O)c(OC(=O)c2cc(O)c(O)c(O)c2)c1 |  | -5.98% [at 19 µM] (inactive) |
| CC1(C)CCC(C)(C)c2cc(C(=O)Nc3ccc(C(=O)O)cc3)ccc21 |  | 18.1% (inactive) |
| c1ccc(CSCc2ccccc2)cc1 | 27.2 µM (active) |  |
